Holding throughout (assay type): functional
Assay [1] deals with Solute carrier family 2, facilitated glucose transporter member 1 (Homo sapiens) (UniProt P11166). The assay can be described thus: ST_JUDE_LEISH: Cytotoxicity at 2uM final concentration against transgenic Leishmania Mexicana promastigotes LmGLUT1 that are glucose transport deficient and complemented with the human glucose transporter GLUT1. Activity is measured by DNA content using SYBR green in vitro.

Assay [2] has as its target Hexose transporter 1 (Plasmodium falciparum) (UniProt O97467). The assay can be described thus: ST_JUDE_LEISH: Cytotoxicity at 2uM final concentration against transgenic Leishmania Mexicana promastigotes LmPfHT that are glucose transport deficient and complemented with the Plasmodium falciparum hexose transporter. Activity is measured by DNA content using SYBR green in vitro.

For assay [3], the target named is Glucose transporter (Leishmania mexicana) (UniProt O61059). Description: ST_JUDE_LEISH: Cytotoxicity at 2uM final concentration against transgenic Leishmania Mexicana promastigotes LmGT2 that are glucose transport deficient and complemented with the L. Mexicana glucose transporter 2. Activity is measured by DNA content using SYBR green in vitro.

The term inhibition denotes the change of the read-out against control, counted positive when it falls.

Values joined by “and” are separate entries in the source; they are usually repeats but may differ in a detail not shown here. Equal values may be shown once.

Chain of Solute carrier family 2, facilitated glucose transporter member 1 (Homo sapiens) (P11166 whole entry): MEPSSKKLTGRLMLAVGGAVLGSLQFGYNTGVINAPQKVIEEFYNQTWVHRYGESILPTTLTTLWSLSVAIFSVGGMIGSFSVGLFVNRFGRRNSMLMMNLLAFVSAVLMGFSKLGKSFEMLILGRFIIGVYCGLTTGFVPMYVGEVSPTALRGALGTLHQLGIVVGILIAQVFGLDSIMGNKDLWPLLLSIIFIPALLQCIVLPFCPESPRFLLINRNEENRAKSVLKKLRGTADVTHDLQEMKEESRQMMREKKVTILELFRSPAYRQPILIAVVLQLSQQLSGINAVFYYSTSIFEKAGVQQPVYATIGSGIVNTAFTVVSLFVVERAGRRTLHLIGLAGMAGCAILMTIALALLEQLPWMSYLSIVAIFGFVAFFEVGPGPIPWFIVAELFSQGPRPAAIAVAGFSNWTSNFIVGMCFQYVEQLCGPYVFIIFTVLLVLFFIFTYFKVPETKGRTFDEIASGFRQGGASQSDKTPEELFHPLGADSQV

In the case of `Nc1c(Cl)cc(C(O)CNCCCCCOCCc2ccccc2)cc1C(F)(F)F` (stereo not drawn), the figures for the inhibition in assay [1], in assay [2] and in assay [3] were 8.73%, 4.17% and -2.01%, respectively.
On to `O=C(Nc1cccnc1)c1cc(-c2cccnc2)nc2ccc(Br)cc12`, for which the inhibition is 7.01% in assay [1], 1.51% in assay [2] and -1.18% in assay [3].
Take `NCC1CCCN1Cc1ccc(-c2ccc(-c3nc4cc(F)ccc4[nH]3)cc2)cc1` (stereo not drawn): the values for the inhibition in assay [1], in assay [2] and in assay [3] were 8.49%, 5.64% and 4.54%, respectively.
Regarding `O=C(c1ccc(O)c(-c2cc(Cl)cc(Cl)c2)c1)N1CCCC1`, the inhibition is 1.89% in assay [1], 0.9% in assay [2] and -0.96% in assay [3].
Take `CC(C)CCN1CCC(Oc2ccc(NC(=O)c3ccc4ncccc4c3)cc2Cl)C1` (stereo not drawn): the inhibition worked out at 1.24% in assay [1], 2.56% in assay [2] and 1.94% in assay [3].
For `CCNc1cc(C(=O)N[C@@H](Cc2ccccc2)[C@H](O)CNCc2cccc(-n3ccnc3)c2)cc(N2CCCC2=O)c1` the same measures were -1.37%, -0.52% and 1.12%.
For `COC(=O)c1cccc(CNCc2cccc(-c3cccc(-c4nc5cc(F)ccc5[nH]4)c3)c2)c1`, the inhibition was 5.23% in assay [1], 5.92% in assay [2] and 4.97% in assay [3].
For `Cn1nc(-c2cccc(CNCCc3cccs3)c2)c2cnc(NC3CCCC3)nc21`, in that order: 5.58%, 5.16% and 5.1%.
For the compound `COc1ccc(Cl)cc1NC(=O)Nc1cc(C)nc2ccccc12`, the figures for the inhibition in assay [1], in assay [2] and in assay [3] were 7.32%, 12.8% and 2.81%, respectively.
For `COc1ccc(-c2nc3c4ccccc4c4ccc(I)cc4c3[nH]2)cc1` the same measures were 5.22%, 2.48% and 2.32%.
Turning to `Cc1ccoc1C(=O)Nc1cccc(-c2cccc(-c3nc4cccc(C)c4[nH]3)c2)c1`, the inhibition was found to be 7.85% in assay [1], 5.09% in assay [2] and 4.05% in assay [3].
As for `C[C@H](CNc1ccnc(Nc2ccc3[nH]c(=O)[nH]c3c2)n1)c1ccccc1`, the inhibition in assay [1] is -1.01% and -1.44%; in assay [2], -0.33% and -0.77%; in assay [3] it was -0.13% and 0.71%.
With `Fc1ccc2[nH]c(-c3cccc(-c4ccc(CNCCN5CCNCC5)cc4)c3)nc2c1`, the inhibition in assay [1] was -0.21%; in assay [2] it was -0.52%; in assay [3], -0.74%.
For `C=CC(C)C1OC(=O)c2cc(OC)cc(OC)c21` (stereo not drawn), in that order: 92.2%, 89% and 86.8%.
As for `CC(C)N(CCOc1ccc2c(c1)N(C(=O)Nc1ccc(Cl)c(Cl)c1)CC2)C(C)C`, the inhibition in assay [1] is -0.91%; in assay [2] it was 0.27%; in assay [3], -4.18%.
For `COc1ccc2nccc([C@@H](O)CN3CCC(NC(=O)/C=C/c4ccnc5ccccc45)CC3)c2c1`, in that order: -1.7%, -1.62% and -2.64%.
For `CN(C)CCCNc1nccc(N(C)c2ccc(NC(=O)Nc3cc(C(F)(F)F)ccc3F)cc2)n1` the same measures were 1.93%, -0.78% and -0.59%.
As for `COc1ccc(Br)cc1/C=C/C(=O)Nc1ccc(C2CCCN(C)C2)cc1` (stereo not drawn), the inhibition in assay [1] was 3.89%; in assay [2], 2.73%; in assay [3] it was 5.71%.
Take `Clc1ccccc1CCNCC1CCN(CC2CCCCC2)CC1`: the inhibition is 4.24% in assay [1], 5.3% in assay [2] and 1.76% in assay [3].
Take `O=C(Nc1cccc(CN2CCCN(Cc3cccc(O)c3)CC2)c1)c1ccc2ccccc2c1`: the inhibition in assay [1] is 1.01%; in assay [2] it was 1.53%; in assay [3] it was -2.82%.
For `CCN(CC)CCCSc1ccc(-c2ccc(SCCCN(CC)CC)cc2)cc1`, in that order: 88.5%, 91.5% and 78.2%.
For the compound `CN(CCCCN)Cc1ccc(-c2ccc(Cl)cc2)cc1`, the inhibition in assay [1] stood at 21.7%; in assay [2], 19.1%; in assay [3] it was 10.5%.
Take `COCC(=O)Nc1nc2ccccc2[nH]1`: the results for the inhibition in assay [1], in assay [2] and in assay [3] were 2.56%, 2.67% and 2.36%, respectively.
As to `CCn1c(-c2nonc2N)nc2c(C#CC(C)(C)O)ncc(OCCNCCc3ccc(OC)cc3)c21`, the values for the inhibition in assay [1], in assay [2] and in assay [3] were 5.15%, 9.69% and 2.23%, respectively.
Take `N#Cc1cccc(C(=O)Nc2ccc(-c3ccc(CN4CCCC4)cc3)cc2)c1`: the inhibition is 7.84% in assay [1], 6.53% in assay [2] and 3.78% in assay [3].
Take `Cc1ccc(-n2ncc(C(=O)Nc3cc(Cl)cc(Cl)c3)c2C2CCNCC2)cc1C`: the inhibition was 3.26% in assay [1], 1.43% in assay [2] and -0.12% in assay [3].
For `Cc1ccc(NCc2cccc(F)c2)cc1S(=O)(=O)N[C@@H]1CCN(C#N)C1` the same measures were 7.1%, 3.53% and 1.18%.
As for `CCC(Cc1cnc2nc(N)nc(N)c2n1)c1ccc(C(=O)N[C@@H](CCC(=O)O)C(=O)O)cc1` (stereo partly drawn), the figures for the inhibition in assay [1], in assay [2] and in assay [3] were 11.9%, 22.1% and 3.38%, respectively.
For `CCN(CC)CCOC(=O)c1ccc(NC(=O)c2cc(-c3ccc(C)cc3)nc3ccccc23)cc1`, in that order: 1.71%, 0.95% and 1.21%.
With `COc1ccc2nccc([C@@H](O)CN3CCC(NS(=O)(=O)c4cc5c(cc4Cl)SCC(=O)N5)CC3)c2c1`, the inhibition is 1.57% in assay [1], 1.6% in assay [2] and -0.41% in assay [3].
`Fc1ccc2[nH]c(-c3ccc(-c4ccc(CNCCN5CCNCC5)cc4)s3)nc2c1`: the values for the inhibition in assay [1], in assay [2] and in assay [3] were 0%, 1.98% and -0.23%, respectively.
For `Oc1ccc2[nH]c(-c3ccc(OC(F)(F)F)cc3)nc2c1CNC1CCCC1`, the inhibition in assay [1] is 2.65%; in assay [2], 3.35%; in assay [3], 3.64%.
For the compound `CCCCN1CCN(Cc2cccc(NC(=O)c3ccc(Cl)c(Cl)c3)c2)CC1`, the inhibition in assay [1] was 13.4%; in assay [2], 10.1%; in assay [3], 10.5%.
With `COc1cccc(NC(=O)c2cc([N+](=O)[O-])ccc2NC(=O)CN2CCc3ccccc3C2)c1`, the results for the inhibition in assay [1], in assay [2] and in assay [3] were 4.59%, 0.9% and 4.74%, respectively.
With `CS(=O)(=O)c1ccc(CNCc2cccc(-c3cccc(-c4nc5ccccc5[nH]4)c3)c2)cc1`, the inhibition is 2.3% in assay [1], 0.28% in assay [2] and -2.15% in assay [3].
Consider `C=C[C@H]1CN(CCCCCCC)CC[C@H]1CC(=O)Nc1cnnc2ccc(OC)cc12`, for which the inhibition in assay [1] stood at 1.79%; in assay [2], 0.25%; in assay [3], 4.78%.

The values are drawn from ChEMBL document CHEMBL3433997, “St. Jude Leishmania screening dataset” (2016).
